# Reference: PubChem BioAssay (NCATS)
# The source made the active and inactive calls. A call without a number means that no potency is given here. Calls follow the shape of the dose curve; as a rule, active = well fitted curve in the direction sought with a large enough effect; inconclusive = small, poorly fitted or top-dose-only effect, or another doubt; inactive = no such curve, though single readings can be large; an effect the other way counts as inactive or inconclusive.
# Assay: Cellular Toxicity (caspase-3) MRC-5 (AID 659);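 also: cells exposed to compound for 16 h at 37 °C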
# Settings: MRC-5 cells, luminescence, normalized: DMSO 0%, 10 µM staurosporine 100%; series mostly up to 91.7 µM
# In short: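 Concentration-dependent caspase 3/7 activation is measured in human normal lung fibroblasts (MRC-5) following 16-hour treatment. AC50 values come from standard Hill-equation modeling of luminescence normalized to DMSO and 10 uM staurosporine.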
row,SMILES,outcome
1,O=C(O)C(Br)Br,inactive
2,Cc1ccc(OP(=O)(Oc2ccc(C)cc2)Oc2ccc(C)cc2)cc1,inactive
3,Oc1c(Cl)c(Cl)cc(Cl)c1Cl,inactive
4,Nc1ccc(Cc2ccc(N)c(Cl)c2)cc1Cl,inactive
5,CN(C)c1ccc(N(C)C)cc1,inactive
6,Brc1ccc(Oc2ccc(Br)cc2Br)c(Br)c1,inactive
7,O=[N+]([O-])c1c(Cl)c(Cl)c(Cl)c(Cl)c1Cl,inactive
8,CN1CSC(=S)N(C)C1,inactive
9,ClCC(Cl)Cl,inactive
10,C=CC(=O)OCCO,inactive
11,CC(C)Br,inactive
12,CC(C)[N+](=O)[O-],inactive
13,CCCC[N+](=O)[O-],inactive
14,Nc1cc(Cl)ccc1O,inactive
15,CCCCC(CC)COC(=O)c1ccc(C(=O)OCC(CC)CCCC)c(C(=O)OCC(CC)CCCC)c1 (configuration not stated),inactive
16,O=C(O)C(Br)CBr (configuration not stated),inactive

row,SMILES,outcome
1,Nc1c(Br)cc([N+](=O)[O-])cc1[N+](=O)[O-],inactive
2,O=[N+]([O-])c1ccccc1CCl,inactive
3,Cc1cc(C)cc(OP(=O)(Oc2cc(C)cc(C)c2)Oc2cc(C)cc(C)c2)c1,inactive
4,N#CC(Br)Br,inactive
5,O=C(O)C(Cl)Br (configuration not stated),inactive
6,COP(=S)(OC)SCn1nnc2ccccc2c1=O,inactive
7,O=C(O)c1cccc(Cl)c1,inactive
8,Cc1cc(N=Nc2ccccc2C)ccc1N,inactive
9,OCCCCO,inactive
10,O=[N+]([O-])c1cc(Cl)c(Cl)c(Cl)c1,inactive
11,Cc1ccc2c(c1N)C(=O)c1ccccc1C2=O,inactive
12,COc1ccccc1N,inactive
13,CC(C)(C)OOC(=O)c1ccccc1,inactive
14,c1ccc(N=NNc2ccccc2)cc1,inactive
15,C(CCOCC1CO1)COCC1CO1 (configuration not stated),inactive
16,CN(C)c1ccc(N)cc1,inactive

# Assay: Cellular Toxicity (caspase-3) Mesangial (AID 660);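 also: combined caspase 3 and 7 activity read by Caspase-Glo luminescence; cells exposed to compound for 16 h before the caspase read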
# Settings: mesangial cells, normalized: DMSO 0%, 100 µM tamoxifen 100%; series mostly up to 91.7 µM
# In short: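 Concentration-response qHTS: compound-induced rise in caspase 3/7 luminescence in human mesangial cells after 16 h, normalized to DMSO and 100 uM tamoxifen controls.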
row,SMILES,outcome
1,O=C(O)C(Br)Br,inactive
2,Cc1ccc(OP(=O)(Oc2ccc(C)cc2)Oc2ccc(C)cc2)cc1,inactive
3,Oc1c(Cl)c(Cl)cc(Cl)c1Cl,inactive
4,Nc1ccc(Cc2ccc(N)c(Cl)c2)cc1Cl,inactive
5,CN(C)c1ccc(N(C)C)cc1,inactive
6,Brc1ccc(Oc2ccc(Br)cc2Br)c(Br)c1,inactive
7,O=[N+]([O-])c1c(Cl)c(Cl)c(Cl)c(Cl)c1Cl,inactive
8,ClCC(Cl)Cl,inactive
9,C=CC(=O)OCCO,inactive
10,CC(C)Br,inactive
11,O=[N+]([O-])c1ccc(O)c([N+](=O)[O-])c1,inactive
12,CC(C)[N+](=O)[O-],inactive
13,CCCC[N+](=O)[O-],inactive
14,Cc1cc(-c2cc(C)c(N)c(C)c2)cc(C)c1N,inactive
15,Nc1cc(Cl)ccc1O,inactive
16,CCN(N=O)C(N)=O,inactive
17,N#CC(Cl)(Cl)Cl,inactive
18,CCCCC(CC)COC(=O)c1ccc(C(=O)OCC(CC)CCCC)c(C(=O)OCC(CC)CCCC)c1 (configuration not stated),inactive

row,SMILES,outcome
1,O=C(O)C(Br)CBr (configuration not stated),inactive
2,Nc1c(Br)cc([N+](=O)[O-])cc1[N+](=O)[O-],inactive
3,O=[N+]([O-])c1ccccc1CCl,inactive
4,Cc1cc(C)cc(OP(=O)(Oc2cc(C)cc(C)c2)Oc2cc(C)cc(C)c2)c1,inactive
5,O=C(O)C(Cl)Br (configuration not stated),inactive
6,COP(=S)(OC)SCn1nnc2ccccc2c1=O,inactive
7,O=C(O)c1cccc(Cl)c1,inactive
8,Cc1cc(N=Nc2ccccc2C)ccc1N,inactive
9,O=[N+]([O-])c1cc(Cl)c(Cl)c(Cl)c1,inactive
10,CC(C)(COCC1CO1)COCC1CO1 (configuration not stated),inactive
11,Cc1ccc2c(c1N)C(=O)c1ccccc1C2=O,inactive
12,COc1ccccc1N,inactive
13,CC(C)(C)OOC(=O)c1ccccc1,inactive
14,COC(C)(C)C,inactive
15,C(CCOCC1CO1)COCC1CO1 (configuration not stated),inactive
16,CN(C)c1ccc(N)cc1,inactive
17,O=[N+]([O-])/C=C/c1ccccc1,inactive

# Assay: Cellular Toxicity (caspase-3) SK-N-SH (AID 661);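 also: cells exposed to compound for 16 hours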
# Settings: SK-N-SH caspase-3 activation, qHTS; series mostly up to 91.7 µM
# In short: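 Caspase 3/7 activation is measured as a luminescence increase from aminoluciferin released by substrate cleavage in SK-N-SH cells after 16 hr compound treatment; values are AC50 from concentration-response curves.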
row,SMILES,Potency
1,O=C(O)C(Br)Br,inactive
2,Cc1ccc(OP(=O)(Oc2ccc(C)cc2)Oc2ccc(C)cc2)cc1,inactive
3,Oc1c(Cl)c(Cl)cc(Cl)c1Cl,inactive
4,Nc1ccc(Cc2ccc(N)c(Cl)c2)cc1Cl,inactive
5,CN(C)c1ccc(N(C)C)cc1,inactive
6,Brc1ccc(Oc2ccc(Br)cc2Br)c(Br)c1,inactive
7,O=[N+]([O-])c1c(Cl)c(Cl)c(Cl)c(Cl)c1Cl,inactive
8,CN1CSC(=S)N(C)C1,inactive
9,ClCC(Cl)Cl,inactive
10,C=CC(=O)OCCO,inactive
11,CC(C)Br,inactive
12,O=[N+]([O-])c1ccc(O)c([N+](=O)[O-])c1,inactive
13,CC(C)[N+](=O)[O-],inactive
14,CCCC[N+](=O)[O-],inactive
15,Cc1cc(-c2cc(C)c(N)c(C)c2)cc(C)c1N,inactive
16,Nc1cc(Cl)ccc1O,inactive
17,CCN(N=O)C(N)=O,inactive
18,N#CC(Cl)(Cl)Cl,inactive
19,CCCCC(CC)COC(=O)c1ccc(C(=O)OCC(CC)CCCC)c(C(=O)OCC(CC)CCCC)c1 (configuration not stated),inactive
20,O=C(O)C(Br)CBr (configuration not stated),inactive

row,SMILES,Potency
1,Nc1c(Br)cc([N+](=O)[O-])cc1[N+](=O)[O-],inactive
2,O=[N+]([O-])c1ccccc1CCl,inactive
3,Cc1cc(C)cc(OP(=O)(Oc2cc(C)cc(C)c2)Oc2cc(C)cc(C)c2)c1,inactive
4,N#CC(Br)Br,inactive
5,O=C(O)C(Cl)Br (configuration not stated),inactive
6,COP(=S)(OC)SCn1nnc2ccccc2c1=O,inactive
7,Nc1ccc([N+](=O)[O-])cc1N,inactive
8,O=C(O)c1cccc(Cl)c1,inactive
9,Cc1cc(N=Nc2ccccc2C)ccc1N,inactive
10,OCCCCO,inactive
11,O=[N+]([O-])c1cc(Cl)c(Cl)c(Cl)c1,inactive
12,CC(C)(COCC1CO1)COCC1CO1 (configuration not stated),inactive
13,Cc1ccc2c(c1N)C(=O)c1ccccc1C2=O,inactive
14,COc1ccccc1N,inactive
15,CC(C)(C)OOC(=O)c1ccccc1,inactive
16,c1ccc(N=NNc2ccccc2)cc1,inactive
17,COC(C)(C)C,inactive
18,C(CCOCC1CO1)COCC1CO1 (configuration not stated),inactive
19,CN(C)c1ccc(N)cc1,inactive
20,O=[N+]([O-])/C=C/c1ccccc1,inactive
